Experiment in all cases: DAPPL (digital affinity profiling via proximity ligation, sequencing); 10 mM Tris-HCl pH 7.5, 50 mM NaCl, 1 mM DTT, 4% glycerol, room temperature, 30 min; GST-TFs on glutathione beads, 16-mer random dsDNA library, 0.1% formaldehyde crosslink after washing; high values mean tight binding
Settings in all cases: protein: recombinant; tags: N-terminal GST; dsDNA, one strand shown

One test addresses T1, FLI1 (Homo sapiens, UniProt Q01543 1-452).
T1 sequence: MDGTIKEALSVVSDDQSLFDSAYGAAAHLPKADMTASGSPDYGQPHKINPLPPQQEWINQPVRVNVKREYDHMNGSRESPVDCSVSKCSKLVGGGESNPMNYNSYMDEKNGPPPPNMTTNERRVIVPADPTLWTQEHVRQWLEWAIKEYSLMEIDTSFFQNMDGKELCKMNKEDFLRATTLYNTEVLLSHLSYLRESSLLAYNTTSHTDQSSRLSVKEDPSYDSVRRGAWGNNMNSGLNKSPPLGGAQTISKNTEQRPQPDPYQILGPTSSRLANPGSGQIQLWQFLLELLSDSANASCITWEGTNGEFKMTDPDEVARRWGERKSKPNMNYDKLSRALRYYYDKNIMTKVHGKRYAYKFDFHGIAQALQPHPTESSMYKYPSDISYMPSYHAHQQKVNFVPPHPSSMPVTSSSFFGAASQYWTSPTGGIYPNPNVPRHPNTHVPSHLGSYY
Put shortly:
(§1)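 Binding signal is defined as a hexamer's read frequency for one factor over its frequency for the tag-only sample. To obtain reads, GST-fused human transcription factors were expressed in yeast, captured on glutathione beads, barcoded with DNA and pooled with that sample. Pools met 200 nmole of a 16-mer random double-stranded DNA library in Tris/NaCl/DTT/glycerol buffer for 30 min at room temperature before washing, 0.1% formaldehyde crosslinking, proximity ligation (BsaI/T4 ligase, 1 h, 37 °C), PCR and Illumina NextSeq500 sequencing.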

A further test has as its target T2, ELK1 (Homo sapiens, UniProt P19419 1-428).
T2 sequence: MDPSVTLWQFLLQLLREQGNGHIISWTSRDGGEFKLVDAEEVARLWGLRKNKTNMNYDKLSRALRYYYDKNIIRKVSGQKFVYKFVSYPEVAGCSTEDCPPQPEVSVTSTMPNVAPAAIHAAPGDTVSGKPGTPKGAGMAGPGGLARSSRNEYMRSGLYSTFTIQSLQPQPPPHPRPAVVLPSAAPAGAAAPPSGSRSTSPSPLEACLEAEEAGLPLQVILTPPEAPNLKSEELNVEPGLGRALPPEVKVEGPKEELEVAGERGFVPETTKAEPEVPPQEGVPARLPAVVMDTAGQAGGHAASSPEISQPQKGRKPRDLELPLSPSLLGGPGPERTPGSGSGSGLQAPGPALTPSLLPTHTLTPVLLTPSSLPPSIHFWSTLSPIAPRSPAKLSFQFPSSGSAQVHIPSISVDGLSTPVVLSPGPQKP
Put shortly: as §1

The target in a further test is T3, GABPA (Homo sapiens, UniProt Q06546 1-454).
T3 sequence: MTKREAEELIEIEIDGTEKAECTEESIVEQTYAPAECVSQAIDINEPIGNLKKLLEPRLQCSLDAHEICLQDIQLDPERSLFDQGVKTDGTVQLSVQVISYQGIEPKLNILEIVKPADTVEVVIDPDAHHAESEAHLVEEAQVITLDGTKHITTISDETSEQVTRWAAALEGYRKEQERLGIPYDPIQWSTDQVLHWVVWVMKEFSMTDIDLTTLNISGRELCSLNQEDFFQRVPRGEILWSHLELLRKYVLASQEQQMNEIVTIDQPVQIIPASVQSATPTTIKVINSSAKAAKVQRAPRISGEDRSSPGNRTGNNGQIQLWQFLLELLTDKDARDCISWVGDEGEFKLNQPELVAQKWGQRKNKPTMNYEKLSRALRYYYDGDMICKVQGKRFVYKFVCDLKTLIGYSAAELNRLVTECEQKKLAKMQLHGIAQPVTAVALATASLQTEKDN
Put shortly:
as §1

A further test addresses T4, ERG (Homo sapiens, UniProt P11308 1-479).
T4 sequence: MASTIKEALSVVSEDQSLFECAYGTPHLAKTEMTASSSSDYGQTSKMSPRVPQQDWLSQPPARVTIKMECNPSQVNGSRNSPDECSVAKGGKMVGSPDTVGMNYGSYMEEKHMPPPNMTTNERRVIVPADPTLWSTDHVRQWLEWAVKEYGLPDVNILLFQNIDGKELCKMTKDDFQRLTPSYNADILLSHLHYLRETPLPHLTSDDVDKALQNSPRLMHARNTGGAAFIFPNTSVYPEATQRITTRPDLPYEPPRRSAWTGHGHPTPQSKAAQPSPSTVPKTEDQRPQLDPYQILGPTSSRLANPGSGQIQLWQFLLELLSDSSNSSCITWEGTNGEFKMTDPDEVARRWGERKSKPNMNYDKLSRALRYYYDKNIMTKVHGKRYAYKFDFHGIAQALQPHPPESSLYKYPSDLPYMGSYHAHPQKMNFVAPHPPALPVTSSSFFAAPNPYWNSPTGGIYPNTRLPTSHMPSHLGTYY
The procedure, abridged:
as §1

A further test addresses ELF1 (Homo sapiens, UniProt P32519 1-619). Put shortly:
as §1

The target in another test is T5, EHF (Homo sapiens, UniProt Q9NZC4 1-300).
T5 sequence: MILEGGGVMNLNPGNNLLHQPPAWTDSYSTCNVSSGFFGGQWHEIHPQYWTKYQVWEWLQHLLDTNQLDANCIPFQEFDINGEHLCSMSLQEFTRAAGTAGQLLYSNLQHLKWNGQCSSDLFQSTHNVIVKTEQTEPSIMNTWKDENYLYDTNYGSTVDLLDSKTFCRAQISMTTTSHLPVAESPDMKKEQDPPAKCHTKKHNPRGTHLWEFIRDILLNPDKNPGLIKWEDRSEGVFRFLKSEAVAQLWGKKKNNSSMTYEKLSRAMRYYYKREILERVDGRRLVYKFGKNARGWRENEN
The procedure, abridged: as §1

A further test concerns the target SPI1 (Homo sapiens, UniProt P17947 1-270). Put shortly:
as §1

The next test deals with SPIB (Homo sapiens, UniProt Q01892 1-262). Put shortly:
as §1

For a further test, the target named is T6, ELK3 (Homo sapiens, UniProt P41970 1-407).
T6 sequence: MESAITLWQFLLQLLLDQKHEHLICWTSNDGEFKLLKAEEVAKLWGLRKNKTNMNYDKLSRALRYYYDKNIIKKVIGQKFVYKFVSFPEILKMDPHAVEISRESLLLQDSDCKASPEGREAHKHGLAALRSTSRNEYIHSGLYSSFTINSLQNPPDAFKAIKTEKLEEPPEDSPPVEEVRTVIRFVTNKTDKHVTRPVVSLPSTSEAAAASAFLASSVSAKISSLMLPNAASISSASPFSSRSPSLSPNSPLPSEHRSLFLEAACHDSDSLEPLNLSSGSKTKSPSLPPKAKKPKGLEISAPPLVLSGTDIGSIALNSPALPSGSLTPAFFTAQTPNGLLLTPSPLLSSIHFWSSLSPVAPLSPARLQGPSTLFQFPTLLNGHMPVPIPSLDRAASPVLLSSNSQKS
The procedure, abridged: as §1

The target in the next test is T7, FEV (Homo sapiens, UniProt Q99581 1-238).
T7 sequence: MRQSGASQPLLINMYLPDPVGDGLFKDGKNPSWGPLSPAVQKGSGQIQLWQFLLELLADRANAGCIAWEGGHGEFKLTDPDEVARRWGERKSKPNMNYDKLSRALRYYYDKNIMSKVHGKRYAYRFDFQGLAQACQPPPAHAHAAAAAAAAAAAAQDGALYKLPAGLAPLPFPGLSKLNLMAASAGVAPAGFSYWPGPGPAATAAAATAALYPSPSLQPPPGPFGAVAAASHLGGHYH
Put shortly: as §1

A further test addresses ETV5 (Homo sapiens, UniProt P41161 1-510). The procedure, abridged: as §1
The next test deals with T8, SPIC (Homo sapiens, UniProt Q8N5J4 1-248).
T8 sequence: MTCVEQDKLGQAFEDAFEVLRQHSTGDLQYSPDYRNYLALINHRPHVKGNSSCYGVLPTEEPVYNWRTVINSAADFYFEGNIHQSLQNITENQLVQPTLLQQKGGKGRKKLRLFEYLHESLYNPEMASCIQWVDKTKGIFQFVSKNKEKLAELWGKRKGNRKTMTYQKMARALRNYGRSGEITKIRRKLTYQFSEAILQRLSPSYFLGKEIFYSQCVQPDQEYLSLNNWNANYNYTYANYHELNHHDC
Put shortly: as §1

The target of a further test is ELF4 (Homo sapiens, UniProt Q99607 1-663). Put shortly:
as §1

A further test deals with T9, ELK4 (Homo sapiens, UniProt P28324-2 1-405).
T9 sequence: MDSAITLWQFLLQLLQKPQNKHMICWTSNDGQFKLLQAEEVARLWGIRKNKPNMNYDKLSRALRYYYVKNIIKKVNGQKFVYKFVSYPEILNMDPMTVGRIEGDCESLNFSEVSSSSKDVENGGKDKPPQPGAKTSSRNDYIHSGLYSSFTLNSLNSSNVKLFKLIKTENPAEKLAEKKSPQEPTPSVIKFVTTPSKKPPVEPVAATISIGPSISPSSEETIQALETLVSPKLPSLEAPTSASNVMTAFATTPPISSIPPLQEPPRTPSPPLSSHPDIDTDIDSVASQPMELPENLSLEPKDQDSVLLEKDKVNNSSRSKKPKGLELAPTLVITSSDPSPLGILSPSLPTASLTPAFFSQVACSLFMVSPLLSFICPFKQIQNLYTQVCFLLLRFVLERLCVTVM
Put shortly: as §1

The next test concerns the target T10, ETV2 (Homo sapiens, UniProt O00321 1-342).
T10 sequence: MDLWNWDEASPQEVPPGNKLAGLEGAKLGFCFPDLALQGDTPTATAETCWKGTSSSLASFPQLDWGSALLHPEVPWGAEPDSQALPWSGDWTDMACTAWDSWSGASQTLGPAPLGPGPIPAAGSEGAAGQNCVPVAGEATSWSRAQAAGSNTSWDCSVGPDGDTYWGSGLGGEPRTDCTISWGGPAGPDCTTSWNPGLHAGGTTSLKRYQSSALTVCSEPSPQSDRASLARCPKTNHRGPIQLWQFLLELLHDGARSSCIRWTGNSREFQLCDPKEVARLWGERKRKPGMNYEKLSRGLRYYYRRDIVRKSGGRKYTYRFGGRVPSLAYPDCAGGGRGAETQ
Put shortly: as §1

For a further test, the target named is T11, ELF3 (Homo sapiens, UniProt P78545 1-371).
T11 sequence: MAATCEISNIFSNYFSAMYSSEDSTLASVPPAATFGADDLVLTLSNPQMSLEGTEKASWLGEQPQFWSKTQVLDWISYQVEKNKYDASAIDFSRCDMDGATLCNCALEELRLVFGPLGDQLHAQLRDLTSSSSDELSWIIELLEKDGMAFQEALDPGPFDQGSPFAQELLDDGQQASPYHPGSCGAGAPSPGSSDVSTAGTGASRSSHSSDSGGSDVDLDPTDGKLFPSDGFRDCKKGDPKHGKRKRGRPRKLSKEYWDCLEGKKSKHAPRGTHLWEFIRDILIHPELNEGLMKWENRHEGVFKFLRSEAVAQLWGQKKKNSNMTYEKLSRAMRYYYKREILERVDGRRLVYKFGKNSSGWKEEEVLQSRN
The procedure, abridged: as §1

In the next test the target is ETV1 (Homo sapiens, UniProt P50549 1-477). Put shortly: as §1

For one sequence, binding signal results are on record in article PMC7862700, “An all-to-all approach to the identification of sequence-specific readers for epigenetic DNA modifications on cytosine”.

Sequence of ETV5 (P41161 whole entry): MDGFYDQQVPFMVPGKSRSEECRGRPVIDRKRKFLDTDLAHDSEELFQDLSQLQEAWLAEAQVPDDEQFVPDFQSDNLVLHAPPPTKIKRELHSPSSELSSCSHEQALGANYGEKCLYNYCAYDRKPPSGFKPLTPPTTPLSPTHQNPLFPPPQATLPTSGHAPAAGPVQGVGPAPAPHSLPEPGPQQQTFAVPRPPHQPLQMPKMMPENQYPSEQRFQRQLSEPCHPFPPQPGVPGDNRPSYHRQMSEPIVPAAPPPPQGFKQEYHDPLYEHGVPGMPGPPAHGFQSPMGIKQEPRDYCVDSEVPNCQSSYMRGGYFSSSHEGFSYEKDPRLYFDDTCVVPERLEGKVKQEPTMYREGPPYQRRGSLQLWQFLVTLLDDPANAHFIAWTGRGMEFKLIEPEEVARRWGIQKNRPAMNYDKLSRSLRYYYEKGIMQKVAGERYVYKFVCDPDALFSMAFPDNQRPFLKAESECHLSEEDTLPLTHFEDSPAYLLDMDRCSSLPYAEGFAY
Sequence of SPIB (Q01892 whole entry): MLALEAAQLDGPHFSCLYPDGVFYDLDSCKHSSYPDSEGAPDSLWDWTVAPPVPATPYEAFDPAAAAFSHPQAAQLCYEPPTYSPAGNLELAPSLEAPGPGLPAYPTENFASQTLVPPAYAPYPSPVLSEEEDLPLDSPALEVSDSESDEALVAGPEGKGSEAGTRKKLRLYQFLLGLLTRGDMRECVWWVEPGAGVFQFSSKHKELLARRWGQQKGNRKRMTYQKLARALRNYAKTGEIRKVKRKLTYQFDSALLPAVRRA
Sequence of ETV1 (P50549 whole entry): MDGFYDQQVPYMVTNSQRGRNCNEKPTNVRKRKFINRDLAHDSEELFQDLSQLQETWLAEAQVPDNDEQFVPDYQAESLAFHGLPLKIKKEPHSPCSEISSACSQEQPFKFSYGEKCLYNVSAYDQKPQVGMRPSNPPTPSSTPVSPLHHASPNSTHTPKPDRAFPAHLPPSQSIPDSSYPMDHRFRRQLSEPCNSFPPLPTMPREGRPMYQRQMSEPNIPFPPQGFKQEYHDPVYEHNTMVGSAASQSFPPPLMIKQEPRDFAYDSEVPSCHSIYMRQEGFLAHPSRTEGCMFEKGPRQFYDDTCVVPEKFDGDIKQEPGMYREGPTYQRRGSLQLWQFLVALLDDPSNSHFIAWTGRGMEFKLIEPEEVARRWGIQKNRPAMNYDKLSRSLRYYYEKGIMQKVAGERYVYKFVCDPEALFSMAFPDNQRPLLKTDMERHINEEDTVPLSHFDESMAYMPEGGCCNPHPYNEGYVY
Sequence of ELF4 (Q99607 whole entry): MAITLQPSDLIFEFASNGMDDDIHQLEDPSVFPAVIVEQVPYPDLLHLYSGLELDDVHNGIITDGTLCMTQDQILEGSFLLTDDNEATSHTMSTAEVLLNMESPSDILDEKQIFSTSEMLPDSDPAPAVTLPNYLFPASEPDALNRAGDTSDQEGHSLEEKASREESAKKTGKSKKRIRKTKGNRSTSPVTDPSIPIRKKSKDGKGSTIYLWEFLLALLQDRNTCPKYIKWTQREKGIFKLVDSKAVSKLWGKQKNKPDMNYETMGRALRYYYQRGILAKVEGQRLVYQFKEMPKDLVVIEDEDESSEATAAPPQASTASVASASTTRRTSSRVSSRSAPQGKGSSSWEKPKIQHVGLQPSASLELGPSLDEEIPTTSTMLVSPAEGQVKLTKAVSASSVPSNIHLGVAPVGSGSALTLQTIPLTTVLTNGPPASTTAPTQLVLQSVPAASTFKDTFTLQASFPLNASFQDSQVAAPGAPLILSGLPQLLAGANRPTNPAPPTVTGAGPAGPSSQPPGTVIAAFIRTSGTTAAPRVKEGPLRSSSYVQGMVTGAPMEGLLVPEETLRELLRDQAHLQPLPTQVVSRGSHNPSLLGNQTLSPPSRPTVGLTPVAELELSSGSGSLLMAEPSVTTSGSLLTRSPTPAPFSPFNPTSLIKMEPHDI
Sequence of ELF1 (P32519 whole entry): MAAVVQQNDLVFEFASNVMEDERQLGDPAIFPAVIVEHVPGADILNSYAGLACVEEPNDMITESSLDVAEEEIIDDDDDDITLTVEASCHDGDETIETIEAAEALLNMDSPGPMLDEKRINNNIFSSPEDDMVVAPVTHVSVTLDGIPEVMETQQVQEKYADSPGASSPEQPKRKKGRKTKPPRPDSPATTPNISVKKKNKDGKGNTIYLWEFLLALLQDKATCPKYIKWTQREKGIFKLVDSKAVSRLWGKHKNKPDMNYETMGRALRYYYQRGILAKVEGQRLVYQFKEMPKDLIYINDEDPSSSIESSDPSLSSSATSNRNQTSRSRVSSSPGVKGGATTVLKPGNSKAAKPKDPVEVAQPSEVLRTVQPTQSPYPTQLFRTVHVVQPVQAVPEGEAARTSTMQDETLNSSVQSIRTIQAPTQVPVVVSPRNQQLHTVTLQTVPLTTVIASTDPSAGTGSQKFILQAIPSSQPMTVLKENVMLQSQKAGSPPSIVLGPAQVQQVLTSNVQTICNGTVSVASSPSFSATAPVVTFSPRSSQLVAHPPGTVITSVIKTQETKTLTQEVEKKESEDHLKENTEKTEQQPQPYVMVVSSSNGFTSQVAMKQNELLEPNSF

Turning to CACATA, the binding signal is 1.14 fold enrichment (6-mer frequency, TF over GST control) with FLI1; 1.14 fold enrichment (6-mer frequency, TF over GST control) with ELK1; 1.11 fold enrichment (6-mer frequency, TF over GST control) in the test with GABPA; 1.14 fold enrichment (6-mer frequency, TF over GST control) with ERG; 1.18 fold enrichment (6-mer frequency, TF over GST control) in the test with ELF1; 1.13 fold enrichment (6-mer frequency, TF over GST control) with EHF. Besides, the binding signal is 1.11 fold enrichment (6-mer frequency, TF over GST control) with SPI1; 1.06 fold enrichment (6-mer frequency, TF over GST control) with SPIB; 1.17 fold enrichment (6-mer frequency, TF over GST control) with ELK3; 1.1 fold enrichment (6-mer frequency, TF over GST control) with FEV; 1.1 fold enrichment (6-mer frequency, TF over GST control) in the test with ETV5; 1.07 fold enrichment (6-mer frequency, TF over GST control) with SPIC. The binding signal with ELF4 was 1.1 fold enrichment (6-mer frequency, TF over GST control); with ELK4 it was 1.07 fold enrichment (6-mer frequency, TF over GST control); with ETV2, 1.18 fold enrichment (6-mer frequency, TF over GST control); in the test with ELF3, 1.11 fold enrichment (6-mer frequency, TF over GST control); in the test with ETV1 it was 1.05 fold enrichment (6-mer frequency, TF over GST control).
